Experimental data: PubChem BioAssay (Tox21)
Inconclusive results are not listed. Active and inactive are the calls of the source. Unless noted, calls come from the whole dose curve; as a rule, active = well fitted curve in the direction sought with a large enough effect in the repeat runs; inconclusive = weak or mixed curves; inactive = no such curve, though single readings can be large; an effect the other way counts as inactive or inconclusive.

How the values were obtained:
[1] = molecular target: Thyrotropin-releasing hormone receptor (Homo sapiens) (UniProt P34981); test: qHTS assay to identify small molecule agonists of the thyrotropin-releasing hormone receptor (TRHR) signaling pathway (AID 1346891; calls by dose curve; note: series mostly up to about 58 µM)
Chain of Thyrotropin-releasing hormone receptor (Homo sapiens) (P34981 whole entry, looked up): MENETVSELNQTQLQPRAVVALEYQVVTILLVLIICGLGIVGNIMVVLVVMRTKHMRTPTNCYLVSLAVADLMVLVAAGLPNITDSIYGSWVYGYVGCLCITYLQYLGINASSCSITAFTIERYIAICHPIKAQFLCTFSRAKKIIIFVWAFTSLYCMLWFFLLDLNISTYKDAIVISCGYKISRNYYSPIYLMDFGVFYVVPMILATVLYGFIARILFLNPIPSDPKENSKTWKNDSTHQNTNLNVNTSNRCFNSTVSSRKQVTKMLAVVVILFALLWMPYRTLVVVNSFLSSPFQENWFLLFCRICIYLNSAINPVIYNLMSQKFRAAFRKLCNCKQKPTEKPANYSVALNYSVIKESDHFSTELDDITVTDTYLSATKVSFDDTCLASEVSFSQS
Method in brief: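 Readout was intracellular calcium fluorescence in TRHR-Hek293 cells. Cells were incubated 18 h, dye-loaded 2 h at 37 °C, and treated with compound in agonist mode.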

[2] = Human pregnane X receptor (PXR) small molecule agonists, qHTS cell viability counter screen (AID 1346977); note: nearly all actives have a fitted effect of over 50% in size
Method in brief: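 In each well, the PXR reporter HepG2 line was checked for viability: CellTiter-Fluor reagent added 23hr post-dosing, fluorescence read after 1hr incubation at 37C.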

[3] = Caspase-3/7 induction in HepG2 cells by small molecules, qHTS assay (AID 1346978); note: nearly all actives have a fitted effect of over 15% in size
Method in brief: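 Wild-type HepG2 cells (2,000/well) were settled 5 h at 37 C, 5% CO2, then exposed to compounds in DMSO for 17 h. Caspase-3/7 activity was read by luminescence 30 min after adding Caspase-Glo 3/7 reagent at room temperature.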

[4] = Caspase-3/7 induction in CHO-K1 cells by small molecules, qHTS cell viability counter screen (AID 1346979); note: nearly all actives have a fitted effect of over 35% in size
Method in brief: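 Following a 5hr settling period, CHO-K1 cells at 1,500 per well received DMSO-dissolved compounds. Cell viability was quantified 16hr later by CellTiter-Fluor fluorescence, measured after 1hr with reagent at 37C.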

[5] = Caspase-3/7 induction in CHO-K1 cells by small molecules, qHTS assay (AID 1346980); note: nearly all actives have a fitted effect of over 15% in size
Method in brief: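 Wild-type cells were seeded at 1,500 per well and settled 5 hr at 37 C, 5% CO2, then exposed to DMSO-dissolved compounds for 17 hr. Caspase-Glo 3/7 reagent was added, and luminescence was read after 30min at room temperature.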

[6] = Caspase-3/7 induction in HepG2 cells by small molecules, qHTS cell viability counter screen (AID 1346981); note: series mostly up to about 92 µM; nearly all actives have a fitted effect of over 30% in size
Method in brief: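 Counter screen for cytotoxicity: HepG2 exposed 16 hr to compounds, then CellTiter-Fluor viability signal (fluorescence, 1 hr reagent incubation).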

[7] = molecular target: Nuclear receptor subfamily 1 group I member 2 (Homo sapiens) (UniProt O75469); test: Human pregnane X receptor (PXR) small molecule agonists, qHTS assay (AID 1346982); note: nearly all actives have a fitted effect of over 35% in size
Chain of Nuclear receptor subfamily 1 group I member 2 (Homo sapiens) (O75469 whole entry, looked up): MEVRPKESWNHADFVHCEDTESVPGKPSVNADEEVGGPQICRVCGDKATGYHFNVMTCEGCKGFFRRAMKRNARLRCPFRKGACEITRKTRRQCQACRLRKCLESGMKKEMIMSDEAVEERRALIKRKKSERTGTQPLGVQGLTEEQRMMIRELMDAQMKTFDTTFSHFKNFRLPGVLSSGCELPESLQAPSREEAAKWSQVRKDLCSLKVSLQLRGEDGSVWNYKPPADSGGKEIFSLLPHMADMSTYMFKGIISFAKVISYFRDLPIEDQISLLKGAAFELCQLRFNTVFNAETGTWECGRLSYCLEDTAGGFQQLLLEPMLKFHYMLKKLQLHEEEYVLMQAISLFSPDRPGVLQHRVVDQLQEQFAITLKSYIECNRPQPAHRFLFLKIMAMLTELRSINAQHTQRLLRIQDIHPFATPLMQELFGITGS
Method in brief: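 Luminescence (ONE-Glo, 30 min RT) after 24 hr compound exposure of PXR-Luc HepG2 cells; cells rested 5 hr post-plating in 5% charcoal-stripped FBS medium.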

[8] = molecular target: Nuclear receptor subfamily 1 group I member 2 (Rattus norvegicus) (UniProt Q9R1A7); test: Rat pregnane X receptor (rPXR) activation by small molecules, qHTS assay (AID 1346983); details: rPXR luciferase reporter cells, One-Glo luminescence, 24 h; hits give high values; note: nearly all actives have a fitted effect of over 20% in size
Chain of Nuclear receptor subfamily 1 group I member 2 (Rattus norvegicus) (Q9R1A7 whole entry, looked up): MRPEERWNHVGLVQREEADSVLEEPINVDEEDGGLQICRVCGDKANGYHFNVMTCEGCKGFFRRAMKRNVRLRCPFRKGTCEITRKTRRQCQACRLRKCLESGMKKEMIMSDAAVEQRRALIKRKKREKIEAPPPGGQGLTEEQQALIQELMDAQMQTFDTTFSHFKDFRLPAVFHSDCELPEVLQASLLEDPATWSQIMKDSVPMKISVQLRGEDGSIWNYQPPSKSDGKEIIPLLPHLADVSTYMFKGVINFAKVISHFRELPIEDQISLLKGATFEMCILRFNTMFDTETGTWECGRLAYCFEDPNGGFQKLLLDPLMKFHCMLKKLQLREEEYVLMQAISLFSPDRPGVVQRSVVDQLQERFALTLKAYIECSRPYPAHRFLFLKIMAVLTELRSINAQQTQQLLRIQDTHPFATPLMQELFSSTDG
Method in brief: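 Cell-based rPXR luciferase reporter assay, 2,000 cells per well, rested 5hr at 37 C before compound addition in DMSO, then 24 hr at 37 C. One-Glo reagent was added and luminescence read after 30 min at room temperature.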

[9] = molecular target: Nuclear receptor subfamily 1 group I member 2 (Homo sapiens) (UniProt O75469); test: CYP3A4 induction through human pregnane X receptor (PXR) by small molecules, qHTS assay (AID 1346984); note: nearly all actives have a fitted effect of over 40% in size
Method in brief: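 DPX-2 reporter cells; 24h cpd, 37C; Luciferin-IPA 3uM final x3h; One-Glo 30 min RT; lumi read.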

[10] = molecular target: Nuclear receptor subfamily 1 group I member 2 (Homo sapiens) (UniProt O75469); test: Human pregnane X receptor (PXR) activation by small molecules, qHTS assay (AID 1346985); note: nearly all actives have a fitted effect of over 40% in size
Method in brief: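 DPX-2 cells (HepG2 co-transfected with a PXR response element and a CYP3A4-promoter luciferase construct) were seeded at 2,000 per well, rested 5 hr at 37C, then exposed to DMSO-dissolved compounds for 24 hr. Activation was read as luciferase luminescence.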
% is set by controls: 0 for no effect and ±100 for the full control effect.

N[C@H](C(=O)O)c1ccc(O)cc1
inactive: activation [1] 0.371% [at 11.8 µM] | activity change, negative = cytotoxicity [2] 0.445% [at 19 µM] | caspase activation [3] -0.122% [at 19 µM] | Potency [4] | caspase-3/7 activation [5] -0.938% [at 19 µM] | activity change, negative = cytotoxicity [6] 0.561% [at 19 µM] | activation [7] -2.7% [at 19 µM] | max activation [8] -1.63% | Potency [9] | Potency [10]

c1ccc(CC2=NCCN2)cc1
inactive: outcome [1] | Potency [2] | Potency [3] | Potency [4] | outcome [5] | Potency [6] | Potency [7] | max activation [8] -1.57% | Potency [9] | Potency [10]

CC(C)NCC(O)c1ccc(NS(C)(=O)=O)cc1 (centres undefined)
inactive: outcome [1] | Potency [2] | Potency [3] | Potency [4] | outcome [5] | Potency [6] | Potency [7] | max activation [8] -1.64% | Potency [9] | Potency [10]

CN(C)CCCSc1ccccc1NC(=O)/C=C/c1ccccc1
inactive: outcome [1] | Potency [2] | Potency [3] | Potency [4] | outcome [5] | Potency [6] | max activation [8] 2.69% | Potency [9]

Cc1cc2c(cc1S(N)(=O)=O)S(=O)(=O)CCC2
inactive: outcome [1] | Potency [2] | Potency [3] | Potency [4] | outcome [5] | Potency [6] | Potency [7] | max activation [8] -2.16% | Potency [9] | Potency [10]

c1ccc([C@H]2CN3CCSC3=N2)cc1
inactive: outcome [1] | Potency [2] | Potency [3] | Potency [4] | outcome [5] | Potency [6] | Potency [7] | max activation [8] -1.7% | Potency [9] | Potency [10]

C[C@@H]1CCN(C(=O)[C@H](CCCN=C(N)N)NS(=O)(=O)c2cccc3c2NC[C@H](C)C3)[C@@H](C(=O)O)C1
inactive: outcome [1] | Potency [2] | Potency [3] | Potency [4] | outcome [5] | Potency [6] | Potency [7] | max activation [8] -0.172% | Potency [9] | Potency [10]

Cc1[nH]c(=O)c(C#N)cc1-c1ccc2nccn2c1
inactive: outcome [1] | Potency [2] | Potency [3] | Potency [4] | outcome [5] | Potency [6] | Potency [7] | max activation [8] 0.264% | Potency [9] | Potency [10]

CCOC(=O)c1cccc(N)c1
inactive: outcome [1] | Potency [2] | Potency [3] | Potency [4] | outcome [5] | Potency [6] | Potency [7] | Potency [9]

CCCCOCCOCCOCc1cc2c(cc1CCC)OCO2
inactive: outcome [1] | Potency [2] | Potency [3] | Potency [4] | outcome [5] | Potency [6] | max activation [8] -0.229%

CC1(C)CO[C@@H](CC(=O)O)CN1
inactive: outcome [1] | Potency [2] | Potency [3] | Potency [4] | outcome [5] | Potency [6] | Potency [7] | max activation [8] -0.675% | Potency [9] | Potency [10]

COC(=O)[C@@H](N)Cc1ccc(O)c(O)c1
inactive: outcome [1] | Potency [2] | Potency [3] | Potency [4] | outcome [5] | Potency [6] | Potency [7] | max activation [8] -6.8% | Potency [9] | Potency [10]

C[N+](C)(C)CCCCCC[N+](C)(C)C
inactive: outcome [1] | Potency [2] | Potency [3] | Potency [4] | outcome [5] | Potency [6] | max activation [8] 0.135%

Cc1cc(O)cc2c1O[C@](C)(CCC[C@H](C)CCC[C@H](C)CCCC(C)C)CC2
inactive: outcome [1] | Potency [2] | Potency [3] | Potency [4] | outcome [5] | Potency [6] | Potency [7] | max activation [8] -2.13% | Potency [9] | Potency [10]

CCOC(=O)[C@H](CCc1ccccc1)N[C@@H](C)C(=O)N1[C@H](C(=O)O)C[C@@H]2CCC[C@@H]21
inactive: outcome [1] | Potency [2] | Potency [3] | Potency [4] | outcome [5] | Potency [6] | Potency [7] | max activation [8] -3.39% | Potency [10]

CC(C)c1cc2c(cc1S(=O)(=O)O)[C@@]1(C)CCC[C@@](C)(C(=O)O)[C@@H]1CC2
inactive: outcome [1] | Potency [2] | Potency [3] | Potency [4] | outcome [5] | Potency [6] | Potency [7] | max activation [8] 2.4% | Potency [9] | Potency [10]

FC(F)OC(Cl)C(F)(F)F (centres undefined)
inactive: outcome [1] | Potency [2] | Potency [3] | Potency [4] | outcome [5] | Potency [6] | Potency [7] | max activation [8] -3.14% | Potency [9] | Potency [10]
